# Screening data as filed in PubChem.
# HT1080 IDH1KD tx: HT-1080 IDH1 knockdown cell toxicity (counter line); HT-1080 IDH1 knockdown viability, ATP luminescence, 48 h; Potency, µM (series often up to 46.1 µM), for the others: at the highest dose activity, negative = toxicity, actives largely listed as cytotoxic; actives 2% (n = 360,000); AID 686971;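 also: potency is read from the fitted curve at half-maximal effect; 0% = DMSO wells and -100% = cell-free medium wells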
#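 HT-1080-IDH1KD cells (IDH1 knocked down), 750/well in RPMI with 5% FBS, treated with compound 48 h at 37 degrees C. Viability by CellTiter-Glo luminescence, normalised to DMSO and no-cell wells; concentration-response curves classed.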
# TDP1 cell CPT: growth inhibition of DT40 Tdp1-/-;hTDP1 cells with camptothecin (screen for TDP1 inhibitors); chicken DT40 Tdp1-/-;hTDP1 cells + 20 nM CPT, ATP luminescence, 48 h; Potency, µM (highest dose often 46.2 µM), without a hit: top-dose activity change, negative = growth inhibition, hits mostly inhibitors; actives 12% (n = 420,000); also: potency is read from the fitted curve at half-maximal effect; nearly all actives have a fitted effect of over 55% in size
#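 Chicken DT40 Tdp1-/- cells stably complemented with human TDP1 were seeded at 400 cells/well in medium containing 20 nM camptothecin, exposed to pin-transferred compounds, and grown at 37 °C for at least 48 hr. Viability was read as ATP luminescence.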
# DT40 TDP1 no CPT: qHTS for Inhibitors of human tyrosyl-DNA phosphodiesterase 1 (TDP1): qHTS in cells in absence of CPT; DT40 Tdp1-/- hTDP1 cells, no CPT, ATP luminescence, 48 h; Potency, µM (highest dose often 46.2 µM), for the others: top-dose activity change, negative = growth inhibition, most hits filed as inhibitors; actives 15% (n = 420,000); AID 686978, 2013; also: potency is read from the fitted curve at half-maximal effect; nearly all actives have a fitted effect of over 55% in size
#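 Growth kinetics read by CellTiter-Glo luminescence after ≥48 hr at 37 °C. Cells: DT40 Tdp1-/- stably carrying human TDP1, 400 per well, compound exposure in the absence of CPT (DMSO vehicle).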
# HT1080-NT tox: kills 2HG-producing HT-1080-NT fibrosarcoma cells | actives 1.6% (n = 360,000) | HT-1080-NT fibrosarcoma viability, CellTiter-Glo ATP luminescence, 48 h | Potency, µM (series often up to 46.1 µM), for the others: at the highest dose activity, negative = less viability, hits mostly cytotoxic;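 also: NT is the 2HG producing partner of a matched IDH1 knockdown line; potency is read from the fitted curve at half-maximal effect; 0% = DMSO-treated cells and -100% = media-only wells without cells; nearly all actives have a fitted effect of over 55% in size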
#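 Fibrosarcoma NT cells, 750 per well in 5% FBS RPMI, were exposed to compound for 48 hours. Viability: CellTiter-Glo luminescence.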
# 12-LOX inh: ALOX12 (human) lipoxygenase inhibition. P18054. purified 12hLO, xylenol orange hydroperoxide absorbance. Potency, µM (top dose mostly 108 µM), for inactives: at the top dose activity change, negative = inhibition, most hits filed as inhibitors. actives 1.1% (n = 580,000). AID 1671190; also: potency is read from the fitted curve at half-maximal effect
# Target sequence (P18054 whole entry, looked up): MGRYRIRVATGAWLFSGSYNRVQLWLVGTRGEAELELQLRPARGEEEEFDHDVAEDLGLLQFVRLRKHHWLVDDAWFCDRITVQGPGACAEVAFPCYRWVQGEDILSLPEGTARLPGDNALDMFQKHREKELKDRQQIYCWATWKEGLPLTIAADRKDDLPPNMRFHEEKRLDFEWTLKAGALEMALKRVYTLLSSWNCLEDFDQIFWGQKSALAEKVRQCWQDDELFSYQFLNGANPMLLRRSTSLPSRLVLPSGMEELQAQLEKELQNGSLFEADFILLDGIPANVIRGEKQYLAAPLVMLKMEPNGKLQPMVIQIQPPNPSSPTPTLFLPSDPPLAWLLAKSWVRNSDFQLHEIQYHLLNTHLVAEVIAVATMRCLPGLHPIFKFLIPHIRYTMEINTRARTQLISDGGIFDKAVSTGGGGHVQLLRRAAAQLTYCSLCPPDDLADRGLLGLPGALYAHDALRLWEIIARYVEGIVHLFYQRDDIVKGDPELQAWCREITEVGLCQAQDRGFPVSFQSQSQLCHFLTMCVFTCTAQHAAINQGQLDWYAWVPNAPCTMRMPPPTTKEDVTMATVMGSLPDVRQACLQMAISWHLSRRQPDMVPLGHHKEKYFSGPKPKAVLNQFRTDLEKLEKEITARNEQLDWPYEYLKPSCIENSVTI
#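 Hydroperoxide product was detected by ferrous iron/xylenol orange as the 573 to 405 nm absorbance ratio. Arachidonic acid at 40 uM (final) was turned over for 30 min at room temperature by 150 nM human 12hLO, pH 7.0 Hepes buffer, after 15 min compound preincubation.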
# IL-1B inflam inh: blocks inflammasome-driven IL-1 beta release. AID 743279. THP-1 LPS/ATP IL-1B secretion, AlphaLISA, 16 h; hits give low values. activity change, % at 57.5 µM. actives 4.7% (n = 360,000); in the data active = activity change below about -50%; inconclusive = mostly about -30% to -49%
#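 THP-1 cells pretreated 1 hr with compounds (up to 57.5 uM final), then stimulated with LPS (250 ng/mL final) plus ATP (1.25 mM final); secreted IL-1B measured by AlphaLISA after 16 hr, decreased signal indicating inhibition.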
# * marks the source's active call; other numbers are inactive results; ? = inconclusive; · = no result given; [ ] = another dose, or the depositor's remark. The entries come from a sample that favours hits as a whole. Unless noted, calls follow the shape of the dose curve; as a rule, active = well fitted curve in the direction sought with a large enough effect; inconclusive = small, poorly fitted or top-dose-only effect, or another doubt; inactive = no such curve, though single readings can be large; an effect the other way counts as inactive or inconclusive. Unless noted, % is scaled to controls: 0 for no effect and ±100 for the full control effect.
SMILES,HT1080 IDH1KD tx,TDP1 cell CPT,DT40 TDP1 no CPT,HT1080-NT tox,12-LOX inh,IL-1B inflam inh
Cc1cc(Nc2ccccc2Cl)n2nnnc2n1,-7%,-4%,-7%,-7%,3%,-2
O=C(NCc1ccc(S(=O)(=O)N2CCOCC2)cc1)c1ccc(SC(F)(F)F)cc1,·,·,·,·,9%,·
CC(Cc1c[nH]c2ccccc12)C(=O)N(C)Cc1ccccc1 (stereo unspecified),·,·,·,·,-52%,·
COc1cc(NS(=O)(=O)c2cc(Br)cc3c2N(C(C)=O)C(C)C3)cc(OC)c1 (stereo unspecified),·,13µM*,18µM*,·,-3%,·
CCOc1ccc(S(=O)(=O)Nc2cccc(-c3nnc4n3CCCCC4)c2)cc1,·,·,·,·,-4%,·
CCOC(=O)C1CCN(C(=O)COC(=O)C23CC4CC(CC(C4)C2)C3)CC1,0%,?,?,-4%,13%,0
CC1Cc2ccccc2N1C(=O)CSc1nnc(-c2ccccc2Cl)o1 (stereo unspecified),·,26µM*,?,·,-29%,·
CCc1nnsc1C(=O)NCC1(c2cccc(Cl)c2)CCOCC1,·,·,·,·,7%,·
CCN(Cc1ccccc1)Cc1nc2sc(C(=O)OC)c(C)c2c(=O)[nH]1,·,·,·,·,-25%,·
CC(=O)Nc1nonc1-c1nnc(SCC(=O)Nc2cc(C)cc(C)c2)n1C,·,-24%,?,·,-9%,·
CCCCCCNC(=O)O[C@H]1Cn2c(=O)ccc(=O)n2[C@@H]2CN(S(=O)(=O)c3ccc(C)cc3)C[C@]12O,23µM*,4.6µM*,3.7µM*,16µM*,?,-106*
O=C(NCc1ccc(Cl)cc1Cl)c1cccc(N2CCCS2(=O)=O)c1,·,16µM*,?,·,0%,·
COC(=O)C1=C(C(=O)OC)SC2(S1)C(c1ccccc1)=CSC(C(=O)OC)=C2C(=O)OC,·,·,·,·,-24%,·
Cc1ccc(Nc2cccccc2=O)cc1,29µM*,21µM*,?,-4%,-19%,-21
Cc1cc(C(=O)N/N=C/c2ccc([N+](=O)[O-])o2)c(C)o1,-22%,21µM*,18µM*,?,?,13
C[C@]12CC[C@H](O)CC1=CCC1C2CC[C@@]2(C)C1CC[C@@H]2NC(=O)[C@@H](N)Cc1ccccc1 (stereo partly specified),-28%,?,21µM*,-2%,?,-96*
C[C@@H]1OC(C2CCCCC2)N(C)[C@H]2C[C@H]3c4[nH]c5ccccc5c4CCN3C[C@@H]12 (stereo partly specified),-12%,21µM*,?,-8%,106%,-11
CCCNC(=O)C1(C)CCCN(C(=O)c2ccccc2OC(F)(F)F)C1 (stereo unspecified),11%,11%,-17%,29%,-19%,6
